Source: PubChem BioAssay AID1220 (Sanford-Burnham Center for Chemical Genomics, 2008)
Values joined by “and” are separate entries in the source; they are usually repeats but may differ in a detail not shown here. Identical values can stand only once. The whole screen tested about 190,000 compounds, of which about 1,300 (0.68%) were called active. Rule as the data show it: active = inhibition above about 50%; inactive = the rest. Many of the other results were omitted from the sample, so actives are more common in it than they were. The source holds several records for some structures; these can differ, active in one and inactive in another.

What follows are molecules tested against Mannose-6-phosphate isomerase (Homo sapiens) (UniProt P34949) (assay: MPI inhibition at elevated mannose 6-phosphate – biochemical, fluorescence intensity, high mannose 6-phosphate, primary screen (AID 1220)). Details: recombinant PMI enzyme, coupled fluorescence intensity; at 20 µM; stronger effect = higher value.
Chain of Mannose-6-phosphate isomerase (Homo sapiens) (P34949 whole entry, looked up): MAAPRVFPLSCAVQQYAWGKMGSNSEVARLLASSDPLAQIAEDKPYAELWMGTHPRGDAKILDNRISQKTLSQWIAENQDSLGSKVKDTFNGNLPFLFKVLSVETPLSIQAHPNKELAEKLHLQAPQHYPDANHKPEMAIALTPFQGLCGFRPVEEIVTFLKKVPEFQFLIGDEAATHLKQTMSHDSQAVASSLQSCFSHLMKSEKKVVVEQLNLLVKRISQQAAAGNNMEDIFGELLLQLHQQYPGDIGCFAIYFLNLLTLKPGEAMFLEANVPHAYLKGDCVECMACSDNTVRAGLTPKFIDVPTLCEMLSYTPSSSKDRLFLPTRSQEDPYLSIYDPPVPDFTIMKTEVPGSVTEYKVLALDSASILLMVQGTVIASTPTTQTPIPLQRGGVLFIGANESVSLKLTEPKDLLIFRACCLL
In the case of `CC(C(=O)c1c[nH]c2ccccc12)N1CCc2ccccc2C1` (stereo not given), the inhibition is reported as 6.1% (inactive).
`CCSc1cc(C2C(C#N)=C(N)Oc3n[nH]c(C)c32)c(C)o1` (stereo not given) was tested, and the inhibition was -0.6% (inactive).
In the case of `O=C(NC[P+](=O)O)OCc1ccccc1`, the inhibition is reported as -7% (inactive).
With `Oc1ccccc1/C=N/NP(=S)(c1ccccc1)c1ccccc1` the inhibition was 10.4% (inactive).
With `O=C(NC(C(Cl)Cl)N1CCOCC1)c1ccccc1` (stereo not given) the inhibition was -6.2% (inactive).
In the case of `O=C(N/N=C/c1c(O)n(CCc2ccccc2)c(=O)[nH]c1=O)c1ccncc1`, the inhibition is reported as -28.2% (inactive).
For `CCN(CC)c1ccc(N=Cc2c(O)n(-c3ccc(Cl)cc3)c(=O)[nH]c2=O)cc1`, the inhibition was 39.5% (inactive).
With `CN1CCN(c2ccc(N)cc2)CC1` the inhibition was 11.3% (inactive).
With `O=[N+]([O-])[N-][n+]1cnn(Cc2ccccc2)c1` the inhibition was -10.9% (inactive).
With `COc1cc(CN2CCCC(C(=O)c3sccc3C)C2)cc(OC)c1O` (stereo not given) the inhibition was 65.3% (active).
In the case of `COC(=O)c1c(N)n(Cc2ccc(OC)cc2)c2nc3ccccc3nc12`, the inhibition is reported as 0.2% (inactive).
For `CC(C)OCCCNC(=O)c1c(N)n(Cc2cccs2)c2nc3ccccc3nc12`, the inhibition was 57.4% (active).
In the case of `COc1ccc(CCn2c(O)c(C=NCc3ccc4c(c3)OCO4)c(=O)[nH]c2=O)cc1OC`, the inhibition is reported as 8.6% (inactive).
With `CC(=NCCN1CCCCC1)c1c(O)n(-c2ccc(Cl)cc2)c(=O)[nH]c1=O` the inhibition was 2.8% (inactive).
`COc1cc(NC(=O)CN2C3CCC2CC(O)(c2cccnc2)C3)cc(OC)c1` (stereo not given) was tested, and the inhibition was 5.3% (inactive).
`Cc1cc(N2CCCC2)ccc1C=C(C#N)C#N` was tested, and the inhibition was 7.1% (inactive).
In the case of `Nc1c(C(=O)NCCCc2ccccc2)c2nc3ccccc3nc2n1Cc1cccs1`, the inhibition is reported as 17.4% (inactive).
In the case of `O=C(c1cc(-c2ccccc2)on1)N1CCC2(CC1)OCCO2`, the inhibition is reported as -0.7% (inactive).
In the case of `O=C(N/N=C/c1c(O)n(CCc2ccc(F)cc2)c(=O)[nH]c1=O)c1ccncc1`, the inhibition is reported as 53% (active).
With `CCC(=Nc1ccc(OC)cc1OC)c1c(O)[nH]c(=O)[nH]c1=O` the inhibition was 30.1% (inactive).
In the case of `CC(C)CCNC(=O)c1c(N)n(Cc2ccc3c(c2)OCO3)c2nc3ccccc3nc12`, the inhibition is reported as 41.6% (inactive).
For `Cc1ccnc(-n2c(-c3ccccc3)nc3ccccc3c2=O)c1`, the inhibition was 15.9% (inactive).
`COc1cc(/C=C2/C(=O)NC(=O)N(c3ccccc3)C2=O)ccc1O` was tested, and the inhibition was 1.2% (inactive).
With `COc1cc(/C=C2\C(=O)NC(=O)N(c3ccc(C)cc3)C2=O)cc(OC)c1O` the inhibition was 67.6% (active).
For `O=C1NC(=O)N(Cc2ccccc2)C(=O)/C1=C/N1CCCc2ccccc21`, the inhibition was 6% (inactive).
In the case of `CN(C)c1ccc(C=C(C#N)C#N)cc1`, the inhibition is reported as -8.3% (inactive).
For `Cc1ccccc1-n1c(O)c(/C=N/N2CCOCC2)c(=O)[nH]c1=S`, the inhibition was 55.7% (active).
`CCN(CC)c1ccc(N=Cc2c(O)n(Cc3ccccc3)c(=O)[nH]c2=O)cc1` was tested, and the inhibition was 13.5% (inactive) and 50.6% (active).
`O=C1C2CCN(CC2)C1Cc1ccc(OCc2ccccc2)cc1` (stereo not given) was tested, and the inhibition was 1.5% (inactive).
In the case of `CCN1CCN(c2ccc(N)cc2)CC1`, the inhibition is reported as 35.6% (inactive).
`CN(C)c1ccc(N=Cc2c(O)n(CCC3=CCCCC3)c(=O)[nH]c2=O)cc1` was tested, and the inhibition was 28.9% (inactive).
`CC(=O)c1ccc2c(c1)C1C(Cl)C(Sc3ccccc3[N+](=O)[O-])CC1C(c1ccccc1[N+](=O)[O-])N2` (stereo not given) was tested, and the inhibition was 63.2% (active).
With `O=c1[nH]c(=O)n(Cc2ccccc2Cl)c(O)c1C=Nc1ccc(F)cc1` the inhibition was 13.7% (inactive).
With `O=c1[nH]c(=S)n(-c2ccccc2)c(O)c1/C=N/N1CCOCC1` the inhibition was 3.4% (inactive).
`CN(C)[C@@H]1C(=O)C(C(N)=O)=C(O)[C@@]2(O)C(=O)C3=C(O)c4c(O)cccc4[C@@](C)(O)[C@H]3[C@H](O)[C@@H]12` was tested, and the inhibition was 52.6% (active).
`Cc1ccc(-n2c(O)c(/C=N/N3CCOCC3)c(=O)[nH]c2=S)cc1` was tested, and the inhibition was 29% (inactive).
`CCCCNC(=O)c1c(N)n(Cc2ccc3c(c2)OCO3)c2nc3ccccc3nc12` was tested, and the inhibition was 69.1% (active).
With `CC(C)CNC(=O)c1c(N)n(Cc2ccc3c(c2)OCO3)c2nc3ccccc3nc12` the inhibition was 35.4% (inactive).
`CC(C)CCN1CCN(Cc2c(F)cccc2Cl)CC1CCO` (stereo not given) was tested, and the inhibition was -1.1% (inactive).
`C(#CCN1CCOCC1)COC/C=C/c1ccccc1` was tested, and the inhibition was -8.9% (inactive).
`COCCNC(=O)c1c(N)n(CCC(C)C)c2nc3ccccc3nc12` was tested, and the inhibition was 34.1% (inactive).
With `CN1C(=O)N(C)C(=O)C2(Sc3ccccc3C2=O)C1=O` the inhibition was -1.5% (inactive).
In the case of `CC(C)[C@H]1C(=O)N2CCC[C@H]2[C@]2(O)O[C@](NC(=O)[C@@H]3C=C4c5cccc6[nH]cc(c56)C[C@H]4N(C)C3)(C(C)C)C(=O)N12`, the inhibition is reported as 0.6% (inactive).
With `O=C(NC1(C(F)(F)F)Oc2ccccc2O1)N1CCC2(CC1)OCCO2` the inhibition was 3.8% (inactive).
`COc1cc2c(cc1O)CC1c3c(cc(O)c(OC)c3-2)CCN1C` (stereo not given) was tested, and the inhibition was 52.5% (active).
With `Cc1nc2cc(-c3ccccc3)nn2c(C)c1CCC(=O)N1CCC2(CC1)OCCO2` the inhibition was 12.2% (inactive).
For `CC1CN(c2cc([N+](=O)[O-])ccc2Cl)CC(C)N1` (stereo not given), the inhibition was -1.6% (inactive).
`CCCCn1c(O)c(C(CC)=Nc2ccc(OC)cc2OC)c(=O)[nH]c1=O` was tested, and the inhibition was 17.6% (inactive).
For `CCOc1ccccc1-n1c(O)c(C=NCCCN(CC)CC)c(=O)[nH]c1=O`, the inhibition was -2.3% (inactive).
In the case of `CC1CCN(S(=O)(=O)c2ccc(NN=C(C#N)C#N)cc2)CC1`, the inhibition is reported as -24.1% (inactive).
`COc1ccc(OC)c(N2C(=O)NC(=O)C3(Cc4cc(C)ccc4N(C)C3)C2=O)c1` (stereo not given) was tested, and the inhibition was -2.8% (inactive).
`CC(C)Oc1cccc(C(=O)C2CCCN(Cc3ccon3)C2)c1` (stereo not given) was tested, and the inhibition was 4% (inactive).
In the case of `O=[N+]([O-])c1ccc(N2CCCC2)c2ncccc12`, the inhibition is reported as 22.1% (inactive).
In the case of `COc1ccc(CN2CCCC(C(=O)c3sccc3C)C2)cc1O` (stereo not given), the inhibition is reported as 1.4% (inactive).
With `Cc1cc(OCc2nn[nH]n2)c2c3c(c(=O)oc2c1)CCCC3` the inhibition was -9.2% (inactive).
For `CCOc1cc(C2C(C#N)=C(N)Oc3c2c(=O)oc2ccccc32)ccc1OC(=O)c1cccs1` (stereo not given), the inhibition was 2.8% (inactive).
With `O=[N+]([O-])c1ccc(N2CCCC2)c(F)c1Br` the inhibition was 8.1% (inactive).
`Cc1cc(OCC(=O)Nc2c(C)n(C)n(-c3ccccc3)c2=O)c2c3c(c(=O)oc2c1)CCC3` was tested, and the inhibition was 10.1% (inactive).
`COc1ccc2ccc(O)c(CN3CC=C(c4ccccc4)CC3)c2c1` was tested, and the inhibition was 57.7% (active).
In the case of `CCOc1ccccc1-n1c(O)c(C=Nc2ccc(N(CC)CC)cc2)c(=O)[nH]c1=O`, the inhibition is reported as 59.3% (active).
For `CCN(CC)C(=O)N[C@H]1C[C@@H]2c3cccc4[nH]cc(c34)C[C@H]2N(C)C1`, the inhibition was -0.8% (inactive).
In the case of `Cc1ccnc(-n2c(-c3ccco3)nc3ccccc3c2=O)c1`, the inhibition is reported as 16.7% (inactive).
`O=C(NC(=O)N1CCC2(CC1)OCCO2)c1ccc(Cl)cc1` was tested, and the inhibition was 11.1% (inactive).
`CC(=O)c1ccc2c(c1)C1C(Cl)C(Sc3ccccc3[N+](=O)[O-])CC1C(C(=O)O)N2` (stereo not given) was tested, and the inhibition was -51.9% (inactive).
With `CCCC1(CCC)C(=O)NC(=Nc2ccc(C)cc2)NC1=O` the inhibition was 2.5% (inactive).
In the case of `Nc1ccncc1Cl`, the inhibition is reported as -4.4% (inactive).
With `Cc1cccc(NC(=O)N2CCCC2)c1` the inhibition was -7.3% (inactive).
`CCN1CCN(Cc2cc(OC)c(OC)cc2[N+](=O)[O-])CC1` was tested, and the inhibition was 59.2% (active).
For `CN1CCN(c2ccc(S(C)(=O)=O)cc2[N+](=O)[O-])CC1`, the inhibition was -13.1% (inactive).
In the case of `CN1CN=C(N[N+](=O)[O-])N(Cc2ccco2)C1`, the inhibition is reported as -10.4% (inactive).
`CN1CCN(c2ccc(S(=O)(=O)C(F)(F)F)cc2[N+](=O)[O-])CC1` was tested, and the inhibition was -6.1% (inactive).
For `CC(=O)NC1C(OC(=O)Cc2ccccc2)OC(COC(C)=O)C(OC(C)=O)C1OC(C)=O` (stereo not given), the inhibition was -6% (inactive).
For `COc1ccccc1NC1=NCCS1`, the inhibition was -1% (inactive).
With `CCN1CCN(Cc2cc(Br)cc(OC)c2O)CC1` the inhibition was 18% (inactive).
In the case of `Cc1cccc(C)c1NC(=O)c1cccn(Cc2ccc3c(c2)OC(F)(F)O3)c1=O`, the inhibition is reported as 9.6% (inactive).
For `O=[N+]([O-])c1ccc(N2CCCCC2)c2ncccc12`, the inhibition was 72.6% (active).
`CN1C[C@H](CNC(=O)OCc2ccccc2)C[C@@H]2c3cccc4c3c(cn4C)C[C@H]21` was tested, and the inhibition was 58.2% (active).
With `CC(C)CNC(=O)c1c(N)n(Cc2ccco2)c2nc3ccccc3nc12` the inhibition was -12.2% (inactive).
For `O=[N+]([O-])c1ccc(N2CCCCCC2)c2ncccc12`, the inhibition was 63.7% (active).
For `O=C(CN1CC(c2ccccc2)CC1=O)Nc1cccc(F)c1` (stereo not given), the inhibition was 3.7% (inactive).
For `CCCNC(=O)c1c(N)n(Cc2ccc3c(c2)OCO3)c2nc3ccccc3nc12`, the inhibition was 27.5% (inactive).
`CCC(=O)N1CC(=O)Nc2ccc(Br)cc2C1c1ccccc1` (stereo not given) was tested, and the inhibition was 2.3% (inactive).
For `COc1cc2c(cc1OC)-c1c(OC)c(OC)cc3c1C(C2)N(C)CC3` (stereo not given), the inhibition was 39.3% (inactive).
In the case of `c1cncc(C2CCCCN2Cc2ccc3c(c2)OCO3)c1` (stereo not given), the inhibition is reported as 4.9% (inactive).
For `Oc1ccc2ccccc2c1CN1CC=C(c2ccccc2)CC1`, the inhibition was 38.8% (inactive).
With `CCC(C)NC(=O)c1c(N)n(Cc2ccc3c(c2)OCO3)c2nc3ccccc3nc12` (stereo not given) the inhibition was 61.1% (active).
`CC(C)N1CCN(c2ccc(O)cc2)CC1` was tested, and the inhibition was 65% (active).
In the case of `O=C(CCl)NCC1CCCO1` (stereo not given), the inhibition is reported as 0.5% (inactive).
In the case of `Cc1ccc2cc(C=C(C#N)C#N)c(Cl)nc2c1`, the inhibition is reported as 57.1% (active).
In the case of `COc1ccc(OC)c(N2C(=O)NC(=O)/C(=C\c3ccc([N+](=O)[O-])s3)C2=O)c1`, the inhibition is reported as -46.8% (inactive).
